Experimental data as given in the supplement of paper PMC6555819.

system: VDR:RXRa (NR concentration 270 nM, RXRa partner concentration 90 nM); experiment: PBM binding z-score (relative to random genomic background probes); higher = stronger binding; sequences stand for … in GC…GCGATTGACAGCGTAGAATGAAGG
Protocol: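 Protein-binding microarray (Agilent 4x180K custom design, double-stranded 60-nt probes: 5' GC cap, 34-nt variable region, 24-nt constant primer region; full probe sequence given). Purified or IVT nuclear receptor:RXRα heterodimers (3:1 NR:RXRα, mostly 270:90 nM) or homodimers were incubated for 1 h in PBS with 2% milk and no ligand, then detected with Alexa488 antibodies. Fluorescence from o1-orientation probes (~5 replicates averaged) was converted to z-scores against 500 random hg19 background probes. Variable regions are seed direct-repeat (DR0–DR5) sites, all their single-nucleotide variants and half-site ablations.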

Sequence	PBM binding z-score
AGAATGAGGTGACCAAAGATCAGGGAAACGCTTG	0.0943
GCTGACAGGTGAAACGCAGGTAACTCAGGGTGGC	-0.355
ATATGTAGGTTAGCTGGGGTCATTGAGACTAGGC	5.95
CCTACTGGTCCAAAGGTCATTGATTCCAATGCTC	4.83
TGATATAGGTAATACAGGTGAAAGTCGGCATCTA	0.523
CGAACTAGGTCAGAACAGGACAGTGTAGGATGAT	0.86
GCTAGCAGGCCATTTGGGTTACTCAATGACGGGC	-0.436
ATCTCTAGGTAACCCAGTTCAGTGAATGCCGAAC	2.74
TCTTGTAGTTCAACAGGAGGTTAAGAAAGATCGA	2.57
TCGAGTTGGTTACCAATGGGGCATTCAGCTTTCT	-0.461
CCTCGGAGGACAAAAGGTCAGAGCTGTCCGCTTT	3.17
CCAGACAGGTGAGAAGGTAATTCAGCCTCGATTA	-0.16
ACTAGCAGGCCAAGTTTGGGCCACTCAAACAAAG	-0.648
TCTTGTAGATCAAGCAGGTTAAGGAAGCCTGAGT	-0.0838
AATACACGGTCATCGTAGGCCAGAGTACGCACAG	0.576
GCGACTGGGGCAAAGCAGGTTACCGTAAGGTTGG	-0.0193
GCTTACGGGTCAAAGCTTATAGCATGAATAGAAT	3.36
CTCGAAAGGTTGGTTGAGGTGAGTATACGGATAA	0.828
AGTCAAACTTCATCTAGGTAACGTAAGATATGCT	-0.0435
TCATATAGGTAATACAGGAGAAAGTCGGCATCTA	0.996

Sequence	PBM binding z-score
CCGAGTAGGTTATGTGGCATTCAGGCAACGGTGA	-0.184
CAAACTAGGTGACGAAAGGTCAAAGTCGAATGAC	5.16
CTACCAAGGTGAACAATGTCGTTGATTACTATTC	1.37
TTACCAAGGGGAAGGTCGTTGATCCCTCTGTAGA	0.561
AGAATGAGGTTACCAAAGATCACGGAAACGCTTG	1.97
CCTGCTAGGTCAATGGTCAGATAAAGCAGCTCGC	0.927
TCATATAGGTAAAAGGTGATAGTCGGTGTGGTAA	1.13
ATCTCTAGGTAAGACTCAGGTCAGTGAAGAACGC	0.693
TCTTGTAGATCAAGCAGCTTAAGAAAGCCTGAGT	0.0668
CCTAGCAGGCCAATCTGGGTCGCTCAAGGCTTGA	0.301
AGAACGAGGGCACGCTGAGTTGAGAGCAGAGTAG	1.59
CAAACTAGGTCAAGGACAAAGTCGGTTTGTGCCA	1.79
GCTAGCAGGCCATTTGAGTCACTCAATGACGGGC	-0.568
CAAACTAGGTCACAGAGGTCACAGTCCGTGCGTA	7.66
CGTTCAAGGTCAAGGTCAGTGAAAGAGACTCGAA	5
CCTCGGAGGACGGAAGGTCAGAGCTGTCCGCTTT	0.873
TAGCTTAGGTCATGGGCCAGTATACCACGCGAAC	2.15
TATTGTAGATCAGCAGGTTAAGAAAGCTGGCCAA	0.112
CCTAGTGGGCCAAAAAGGTCATTGATGCCGATAA	4.82
CGAACGGGGGCATGAGTTGATAGCAAATGCCGAT	3.88
